Read-outs that look alike come from different tables or passages of the source.
Tested on: STK3
Details: read-out: apparent Kd, n = 1

Lestaurtinib
potency estimated from few doses (compound concentrations:100 nM and 1000 nM (sheet 'Lestaurtinib' of Supplementary Table 1),run:Lestaurtinib_02367_R1,Plate:MR003): 0.0391 µM
potency estimated from few doses (compound concentrations:100 nM and 1000 nM (sheet 'Lestaurtinib' of Supplementary Table 1),run:Lestaurtinib_02367_R2,Plate:MR003): 0.0373 µM
potency estimated from few doses (compound concentrations:100 nM and 1000 nM (sheet 'Lestaurtinib' of Supplementary Table 1),run:Lestaurtinib_02367_R3,Plate:MR003): 0.0429 µM
potency estimated from few doses (compound concentrations:100 nM and 1000 nM (sheet 'Lestaurtinib' of Supplementary Table 1),run:Lestaurtinib_02381_R1,Plate:MR004): 0.0329 µM
potency estimated from few doses (compound concentrations:100 nM and 1000 nM (sheet 'Lestaurtinib' of Supplementary Table 1),run:Lestaurtinib_02381_R2,Plate:MR004): 0.0382 µM
potency estimated from few doses (compound concentrations:100 nM and 1000 nM (sheet 'Lestaurtinib' of Supplementary Table 1),run:Lestaurtinib_02407_R1,Plate:MR005): 0.04 µM
potency estimated from few doses (compound concentrations:100 nM and 1000 nM (sheet 'Lestaurtinib' of Supplementary Table 1),run:Lestaurtinib_02407_R2,Plate:MR005): 0.0298 µM
potency estimated from few doses (compound concentrations:100 nM and 1000 nM (sheet 'Lestaurtinib' of Supplementary Table 1),run:Lestaurtinib_02407_R3,Plate:MR005): 0.0301 µM
potency estimated from few doses (compound concentrations:100 nM and 1000 nM (sheet 'Lestaurtinib' of Supplementary Table 1),run:Lestaurtinib_02422_R1,Plate:MR006): 0.0511 µM
potency estimated from few doses (compound concentrations:100 nM and 1000 nM (sheet 'Lestaurtinib' of Supplementary Table 1),run:Lestaurtinib_02422_R2,Plate:MR006): 0.0627 µM
potency estimated from few doses (compound concentrations:100 nM and 1000 nM (sheet 'Lestaurtinib' of Supplementary Table 1),run:Lestaurtinib_02437_R1,Plate:MR007): 0.0381 µM
potency estimated from few doses (compound concentrations:100 nM and 1000 nM (sheet 'Lestaurtinib' of Supplementary Table 1),run:Lestaurtinib_02437_R2,Plate:MR007): 0.0507 µM
potency estimated from few doses (compound concentrations:100 nM and 1000 nM (sheet 'Lestaurtinib' of Supplementary Table 1),run:Lestaurtinib_02438_R1,Plate:MR008): 0.0298 µM
potency estimated from few doses (compound concentrations:100 nM and 1000 nM (sheet 'Lestaurtinib' of Supplementary Table 1),run:Lestaurtinib_02443_R1,Plate:MR009): 0.0416 µM
potency estimated from few doses (compound concentrations:100 nM and 1000 nM (sheet 'Lestaurtinib' of Supplementary Table 1),run:Lestaurtinib_02443_R2,Plate:MR009): 0.0391 µM
potency estimated from few doses (compound concentrations:100 nM and 1000 nM (sheet 'Lestaurtinib' of Supplementary Table 1),run:Lestaurtinib_02473_R1,Plate:MR010): 0.0473 µM
potency estimated from few doses (compound concentrations:100 nM and 1000 nM (sheet 'Lestaurtinib' of Supplementary Table 1),run:Lestaurtinib_02473_R2,Plate:MR010): 0.0422 µM
potency estimated from few doses (compound concentrations:100 nM and 1000 nM (sheet 'Lestaurtinib' of Supplementary Table 1),run:Lestaurtinib_02482_R1,Plate:MR011): 0.0271 µM
potency estimated from few doses (compound concentrations:100 nM and 1000 nM (sheet 'Lestaurtinib' of Supplementary Table 1),run:Lestaurtinib_02482_R2,Plate:MR011): 0.0447 µM
potency estimated from few doses (compound concentrations:100 nM and 1000 nM (sheet 'Lestaurtinib' of Supplementary Table 1),run:Lestaurtinib_02482_R3,Plate:MR011): 0.0408 µM
potency estimated from few doses (compound concentrations:100 nM and 1000 nM (sheet 'Lestaurtinib' of Supplementary Table 1),run:Lestaurtinib_02487_R1,Plate:MR012): 0.0286 µM
potency estimated from few doses (compound concentrations:100 nM and 1000 nM (sheet 'Lestaurtinib' of Supplementary Table 1),run:Lestaurtinib_02487_R3,Plate:MR012): 0.0389 µM
potency estimated from few doses (compound concentrations:100 nM and 1000 nM (sheet 'Lestaurtinib' of Supplementary Table 1),run:Lestaurtinib_02496_R1,Plate:MR013): 0.045 µM
potency estimated from few doses (compound concentrations:100 nM and 1000 nM (sheet 'Lestaurtinib' of Supplementary Table 1),run:Lestaurtinib_02496_R3,Plate:MR013): 0.0487 µM
potency estimated from few doses (compound concentrations:100 nM and 1000 nM (sheet 'Lestaurtinib' of Supplementary Table 1),run:Lestaurtinib_02566_R2,Plate:MR014): 0.041 µM
potency estimated from few doses (compound concentrations:100 nM and 1000 nM (sheet 'Lestaurtinib' of Supplementary Table 1),run:Lestaurtinib_02566_R3,Plate:MR014): 0.0245 µM
potency estimated from few doses (compound concentrations:100 nM and 1000 nM (sheet 'Lestaurtinib' of Supplementary Table 1),run:Lestaurtinib_02572_R2,Plate:MR015): 0.0504 µM
potency estimated from few doses (compound concentrations:100 nM and 1000 nM (sheet 'Lestaurtinib' of Supplementary Table 1),run:Lestaurtinib_02572_R3,Plate:MR015): 0.0584 µM
potency estimated from few doses (compound concentrations:100 nM and 1000 nM (sheet 'Lestaurtinib' of Supplementary Table 1),run:Lestaurtinib_02577_R1,Plate:MR016): 0.036 µM
potency estimated from few doses (compound concentrations:100 nM and 1000 nM (sheet 'Lestaurtinib' of Supplementary Table 1),run:Lestaurtinib_02577_R2,Plate:MR016): 0.045 µM
potency estimated from few doses (compound concentrations:100 nM and 1000 nM (sheet 'Lestaurtinib' of Supplementary Table 1),run:Lestaurtinib_02584_R1,Plate:MR017): 0.0386 µM
potency estimated from few doses (compound concentrations:100 nM and 1000 nM (sheet 'Lestaurtinib' of Supplementary Table 1),run:Lestaurtinib_02584_R3,Plate:MR017): 0.0475 µM
potency estimated from few doses (compound concentrations:100 nM and 1000 nM (sheet 'Lestaurtinib' of Supplementary Table 1),run:Lestaurtinib_02601_R1,Plate:MR018): 0.0591 µM
potency estimated from few doses (compound concentrations:100 nM and 1000 nM (sheet 'Lestaurtinib' of Supplementary Table 1),run:Lestaurtinib_02601_R2,Plate:MR018): 0.0396 µM
potency estimated from few doses (compound concentrations:100 nM and 1000 nM (sheet 'Lestaurtinib' of Supplementary Table 1),run:Lestaurtinib_02606_R2,Plate:MR019): 0.0462 µM
potency estimated from few doses (compound concentrations:100 nM and 1000 nM (sheet 'Lestaurtinib' of Supplementary Table 1),run:Lestaurtinib_02606_R3,Plate:MR019): 0.0474 µM
potency estimated from few doses (compound concentrations:100 nM and 1000 nM (sheet 'Lestaurtinib' of Supplementary Table 1),run:Lestaurtinib_02624_R1,Plate:MR020): 0.0532 µM
potency estimated from few doses (compound concentrations:100 nM and 1000 nM (sheet 'Lestaurtinib' of Supplementary Table 1),run:Lestaurtinib_02624_R2,Plate:MR020): 0.0425 µM
potency estimated from few doses (compound concentrations:100 nM and 1000 nM (sheet 'Lestaurtinib' of Supplementary Table 1),run:Lestaurtinib_02624_R3,Plate:MR020): 0.0404 µM
potency estimated from few doses (compound concentrations:100 nM and 1000 nM (sheet 'Lestaurtinib' of Supplementary Table 1),run:Lestaurtinib_02724_R1,Plate:MR021): 0.0448 µM
potency estimated from few doses (compound concentrations:100 nM and 1000 nM (sheet 'Lestaurtinib' of Supplementary Table 1),run:Lestaurtinib_02724_R2,Plate:MR021): 0.0428 µM
potency estimated from few doses (compound concentrations:100 nM and 1000 nM (sheet 'Lestaurtinib' of Supplementary Table 1),run:Lestaurtinib_02724_R3,Plate:MR021): 0.0384 µM

Reference: article PMC11062922 (Nature Chemical Biology, 2023)
